We go through 39 compounds from PubChem BioAssay (EPA / NIEHS).

A structure can be active in one record and inactive in another. The source made the active and inactive calls. How the source made its calls: active means hit-call score of the fitted dose curve at least 0.9, where 1 is the maximum; inactive means score below 0.9.

Read-out in this experiment: adenosine kinase (ADK) gene, ADK (gene 132)
In words: LTEA_HepaRG_ADK: Life Technologies and Expression Analysis (LTEA) Assay for adenosine kinase (ADK) gene using HepaRG (AID 2283471). As to conditions: mRNA level, 48 h; actives raise or lower the signal. Here is the method:
LTEA_HepaRG is a cell based, multiplexed-readout assay that uses HepaRG, a human liver cell line, with measurements taken at 48 hours after chemical dosing on a 96-well plate.LTEA_HepaRG_ADK is one of 102 assay component(s) measured in the LTEA HepaRG cell culture assay. It is a marker of Steatosis.Data from the assay component LTEA_HepaRG_ADK was analyzed into 1 endpoint. This assay endpoint, LTEA_HepaRG_ADK, was analyzed with bidirectional fitting relative to DMSO as the negative control and baseline of activity. Using a type of inducible reporter, measures of mRNA induction for gain or loss-of-signal activity can be used to understand regulation of transcription factor activity. To generalize the intended target to other relatable targets, this assay endpoint is annotated to the kinase intended target family, where the subfamily is steatosis.
A total of 1060 chemcials from the ToxCast library were tested in eight-point concentration-response experiments. Cell culture and cytotoxicity assays were conducted at Thermo Fisher Scientific's Custom Services facility (Madison, WI). A single lot of human HepaRG cells (Thermo Fisher Scientific, Frederick, MD) was used for the cell culture experiments. 96-well format collagen type I coated plates of human HepaRG cells were prepared using established methods. Briefly, cryopreserved HepaRG cells were thawed, plated at a density of approximately 100,000 cells/well in HepaRG Thaw, Plate, and General Purpose media (HPRG770, Thermo Fisher Scientific), and incubated for 48 hours. 0.5% DMSO was selected as vehicle control to balance the requisite need of DMSO in HepaRG cultures to maintain differentiation (for example, baseline metabolism, proportions of hepatocytes vs. cholangiocytes), while enabling further hepatic receptor pathway activation (for example, PXR and CAR) in response to chemical exposure. 48 hours after plating, the culture medium was replaced with HepaRG Serum-Free Incudtion Media. Cells were exposed to each test chemical in duplicate and maintained in CO2 incubators for another 48 hours. Chemical plates were thawed to room temperature and 200x concentrations of treatment groups were prepared. 8-point conentration-reponse curves were made with the highest exposure at 100 uM, followed by half-log dilutions, all in 0.5% DMSO. Each test plate contained variouse controls, induction positive controls (1mM phenobarbital), cytotoxicity positive controls ([…] aflatoxin B1), vehicle controls (0.5% DMSO), and total lysis controls (0.5% DMSO). Cell morphology images were taken using an Essen IncuCyte FLR automated microscope, with six 96-well plates imaged in about 24 minutes. Images were captured and exported and JPEG files. Spent culture media was transfered to black-well plates for the LDH assay, and remaining media was sorted at -80 C for later use. Cells were treated with RLT buffer and frozen until shipped for gene expression analysis. Total RNA was isolated from the cell suspension in 75 uL of Buffer RLT (Qiagen, Germantown, MD 20874) by Quintiles/Expression Analysis (Durham, NC) using a custom isolation procedure. Total RNA from each plate well was transferred to a preamplification plate. Fluidigm's 96.96 Dynamic ArrayTM (Fluidigm, Amsterdam, the Netherlands) technology was used for gene expression analyses by quantitative reverse transcription polymerase chain reaction (qRT-PCR, performed by Quintiles/Expression Analysis, Durham, NC)89. Standard TaqManTM Assays (Applied Biosystems/ThermoFisher Scientific, Foster City, CA) were used to assess the expression of 93 genes selected based on their selectivity and sensitivity to important hepatic receptors known to be modulated by environmental chemicals; importance in human hepatocyte functionality; and hepatotoxicity. […]
Turning to `CCOC1Oc2ccc(OS(C)(=O)=O)cc2C1(C)C` (stereo not given), the result was inactive. Still for that read-out and setting: in the case of `CC1(C)C(C=C(Cl)Cl)C1C(=O)OC(C#N)c1ccc(F)c(Oc2ccccc2)c1` (stereo not given) it was “inactive”.

Turning to `COP(=S)(OC)Oc1ccc([N+](=O)[O-])cc1`, the compound was classed as inactive.

For `CCOCN(C(=O)CCl)c1c(C)cccc1CC`, the compound was called inactive. As to `CNC(=O)Oc1cccc(N=CN(C)C)c1`, the compound was classed as inactive. On the same count and under the same terms, in the case of `OCCOc1ccccc1` it was “inactive”. Still for that read-out and setting: in the case of `O=C(O)C(F)(F)C(F)(F)C(F)(F)C(F)(F)C(F)(F)C(F)(F)C(F)(F)F` it was “inactive”. Regarding `O=[N+]([O-])c1c(Cl)c(Cl)c(Cl)c(Cl)c1Cl`, the compound was classed as inactive.

With `Oc1cc(Cl)ccc1Oc1ccc(Cl)cc1Cl`, the outcome was inactive. In the case of `CN1CSC(=S)N(C)C1`, the compound was called inactive. Take `O=C(NC(=O)c1c(F)cccc1F)Nc1ccc(OC(F)(F)C(F)OC(F)(F)F)c(Cl)c1` (stereo not given): the outcome was inactive. As for `O=S(=O)(O)C(F)(F)C(F)(F)C(F)(F)C(F)(F)C(F)(F)C(F)(F)C(F)(F)C(F)(F)F`, the call was inactive and the AC50 was 12.8 µM (active). As for `CC[C@H](C)[C@H]1O[C@]2(C=C[C@@H]1C)C[C@@H]1C[C@@H](C/C=C(\C)[C@@H](O[C@H]3C[C@H](OC)[C@@H](O[C@H]4C[C@H](OC)[C@@H](O)[C@H](C)O4)[C@H](C)O3)[C@@H](C)/C=C/C=C3\CO[C@@H]4[C@H](O)C(C)=C[C@@H](C(=O)O1)[C@]34O)O2` (tested in a mixture with another compound), the compound was classed as inactive.

Regarding `CNC(=O)Oc1ccccc1OC(C)C`, the compound was called inactive. Take `O=S1OCC2C(CO1)C1(Cl)C(Cl)=C(Cl)C2(Cl)C1(Cl)Cl` (stereo not given): the outcome was inactive.

Take `O=C(O)CCCOc1ccc(Cl)cc1Cl`: the AC50 is 50.8 µM (active). As for `C[C@H]1[C@H](c2ccc(Cl)cc2)SC(=O)N1C(=O)NC1CCCCC1`, the compound was called inactive. As to `N#CN`, the compound was classed as inactive. For the compound `CC(C)OC(=O)Nc1cccc(Cl)c1`, the call was inactive. Consider `CCC(C)(NC(=O)c1cc(Cl)c(C)c(Cl)c1)C(=O)CCl` (stereo not given), for which the AC50 was 92.1 µM (active).

On to `CC(C)N(C(=O)COc1nnc(C(F)(F)F)s1)c1ccc(F)cc1`, for which the compound was called inactive.

Take `O=[N+]([O-])/N=C1\NCCN1Cc1ccc(Cl)nc1`: the AC50 is 35.2 µM (active). Turning to `O=C(Nc1ccccc1)Nc1cnns1`, the compound was classed as inactive. In the case of `O=C(O)COc1ccc(Cl)cc1Cl`, the compound was classed as inactive. With `CCCN(CCOc1c(Cl)cc(Cl)cc1Cl)C(=O)n1ccnc1`, the compound was classed as inactive. The same measure, in the same setting: in the case of `COP(=S)(OC)Oc1ccc(SC)c(C)c1` it was “inactive”; in that of `CCC(C)Nc1c([N+](=O)[O-])cc(C(C)(C)C)cc1[N+](=O)[O-]` (stereo not given), “inactive”. For the compound `CCN(CC)C(=O)SCc1ccc(Cl)cc1`, the call was inactive.

For `COP(=O)(OC)OC=C(Cl)Cl`, the compound was classed as inactive.

As for `CCc1ccc(C(=O)NN(C(=O)c2cc(C)cc(C)c2)C(C)(C)C)cc1`, the result was inactive. With `C#CCN1C(=O)COc2cc(F)c(N3C(=O)C4=C(CCCC4)C3=O)cc21`, the compound was classed as inactive. The same measure, in the same setting: in the case of `N#Cc1c(Cl)c(Cl)c(Cl)c(C#N)c1Cl` it was “inactive”. On the same count and under the same terms, in the case of `CC(C)(C)C(O)/C(=C\c1ccc(Cl)cc1Cl)n1cncn1` (stereo not given) it was “inactive”; in that of `ClC1C(Cl)C(Cl)C(Cl)C(Cl)C1Cl` (stereo not given), “inactive”; in that of `CNC(=O)/C=C(\C)OP(=O)(OC)OC`, “inactive”. Same read-out and setting: in the case of `O=C1c2ccccc2C(=O)N1SC(Cl)(Cl)Cl` it was “inactive”; in that of `COc1nn(CSP(=S)(OC)OC)c(=O)s1`, “inactive”; in that of `CC(C)(C)C(O)C(Oc1ccc(Cl)cc1)n1cncn1` (stereo not given), “inactive”.

In the case of `Cc1[nH]c(=O)n(C(C)(C)C)c(=O)c1Cl`, the compound was classed as inactive.

In general, AC50 refers to the midpoint of the concentration-response curve, whichever way the signal moves.
